# Results filed as inconclusive are left out. Values without a mark were called inactive. The source made the active and inactive calls. The call rests on the fitted dose curve; in most records, active means well fitted cell-killing curve with a large enough effect in the repeat runs; inconclusive means weak or mixed curves, or effect the other way; inactive means flat fitted curve, though single readings scatter.
# Assay: qHTS assay to identify small molecule that activate the aryl hydrocarbon receptor (AhR) signaling pathway - cell viability counter screen (AID 743086);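 further: HepG2 liver cells carrying the AhR DRE luciferase reporter; nearly all actives have a fitted effect of over 45% in size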
# Conditions: HepG2-AhR-luc viability, CellTiter-Fluor, 24 h; series mostly up to 70.3 µM; viability change, negative = cytotoxic: at the top concentration
# Text: U.S. Tox21 Program National Center for Advancing Translational Sciences [NCATS] NIH Chemical Genomics Center [NCGC] U.S. Environmental Protection Agency [EPA] National Institutes of Environmental Health Sciences [NIEHS] National Toxicology Program [NTP] U.S. Food and Drug Administration [FDA] Tox21 Assay overview: The Aryl hydrocarbon Receptor (AhR), a member of the family of basic helix-loop-helix transcription factors, is crucial to adaptive responses to environmental changes. AhR mediates cellular responses to environmental pollutants such as aromatic hydrocarbons through induction of phase I and II enzymes but also interacts with other nuclear receptor signaling pathways A cell based HepG2-AhR-luc assay (HG2L7.5c1 cell line, developed by Dr. Michael S. Denison, University of California at Davis) was used to assess the activation of AhR. HepG2 (human hepatocellular carcinoma) cells were stably transfected with an Ah receptor-responsive firefly luciferase reporter gene plasmid containing 20 dioxin responsive elements and luciferase reporter gene. Increased luciferase activity can be used to identify the compounds that induce AhR activation. The cytotoxicity of the compounds screened against the HepG2-AhR-luc cell line was tested in parallel by measuring the cell viability using CellTiter-Fluor assay in the same wells.
# Tox21 Assay Protocol Summary: 4000 cells in 5 uL/well were dispensed into white wall/solid bottom 1536-well plates using a Multidrop Combi (Thermo Fisher Scientific Inc., Waltham, MA) dispenser. After the assay plates were incubated at 37C for 5 h, 23 nL of compound or DMSO vehicle was transferred to the assay plates by a pintool station (Kalypsys, San Diego, CA). The plates were incubated at 37C for 24 hr. For cell viability measurement, 1 ul/well of CellTiter-Fluor reagent (Promega, Madison, WI) was added into the assay plates using a Flying Reagent Dispenser (FRD) (Aurora Discovery, CA),and then the assay plates were incubated at 37C for 30 min. The fluorescence intensity in the plates was measured using a ViewLux plate reader (PerkinElmer, Shelton, CT), followed by the addition of 4 uL of ONE-Glo Luciferase Assay reagent (Promega) using an FRD (Aurora Discovery). After the assay plates were incubated at room temperature for 30 min, luminescence intensity was measured using a ViewLux plate reader (Perkin Elmer).
# On the % scale 0 is the no-effect control and ±100 the full control effect.
SMILES,"viability change, negative = cytotoxic",Potency
O=C1OC(=O)c2cc(Oc3ccc4c(c3)C(=O)OC4=O)ccc21,26.2%,
NCCc1ccn[nH]1,-0.239% [at 32.5 µM],
CC(C)CCC(=O)CCC(C)C,10.9%,
O=C(O)c1ccccc1C(=O)OCc1ccccc1,-1.61%,
CCCCC(=O)N(C)C,10.9%,
CCC(=O)c1ccc(O)cc1,-2.28%,
CCCCCCCCOC(C)=O,1.94%,
CCN(CCO)c1cccc(C)c1,19%,
CC(=O)c1ccc2c(c1)CCCC2,-6.08%,
COc1ccc(OC)c(NC(=O)CC(C)=O)c1,16.9%,
C[C@H](CCC(=O)NCC(=O)O)[C@H]1CC[C@H]2[C@@H]3[C@H](O)C[C@@H]4C[C@H](O)CC[C@]4(C)[C@H]3C[C@H](O)[C@]12C,-0.272%,
O=C(Nc1cccc(C2=NCCN2)c1)Nc1cccc(C2=NCCN2)c1,0.196%,
CC(=O)OC(C(=O)c1ccccc1)c1ccccc1 (stereo not given),-2.86% [at 95 µM],
Cc1nc2ccccc2c(=O)o1,15.7% [at 95 µM],
NS(=O)(=O)c1cc2c(cc1Cl)NC(C(Cl)Cl)NS2(=O)=O (stereo not given),-3.3% [at 32.5 µM],
CCN(Cc1cccc(S(=O)(=O)O)c1)c1ccccc1,-0.0711%,
O=CO,-0.0332% [at 8.47 µM],
CC1=CC[C@H](CC=O)C1(C)C,1.51%,
BrC/C=C/CBr,8.24% [at 32.5 µM],
CC(=O)OC(C)c1ccccc1 (stereo not given),0.893%,

SMILES,"viability change, negative = cytotoxic",Potency
CCc1nccnc1C,2.73%,
CC(C)(CO)[C@@H](O)C(=O)NCCCO,7.86%,
C=CCOCC(O)CCl (stereo not given),7.11%,
COC(OC)C(C)c1ccccc1 (stereo not given),-0.154%,
CCC1COC(=O)O1 (stereo not given),1.64%,
N#CCCOCCOCCC#N,-0.425%,
CCOC(=O)CC#N,1.79%,
O=C(O)/C=C/c1ccccc1,,inactive
C[Si]1(C)N[Si](C)(C)N[Si](C)(C)N1,7.76%,
C=CCOC(=O)c1ccc(C(=O)OCC=C)c(C(=O)OCC=C)c1,-4.28%,
CCOC(=O)OCC/C(SC(=O)OCC)=C(\C)N(C=O)Cc1cnc(C)nc1N,-24.2%,
OCCCCCCCl,11.2% [at 95 µM],
CC(=O)OCCCc1ccccc1,-1.34%,
CCCOCCOCCOCCO,18.8%,
O=C(Oc1ccccc1C(=O)O)c1ccccc1O,-18.7%,
Cc1c(C(C)C)c(=O)n(-c2ccccc2)n1C,15%,
CCCCCCCCC(=O)OCC,9.22%,
COc1ccc(/C=N/NC(=O)c2ccncc2)cc1OC,-0.391%,
Cc1oc(=O)oc1CN1CCN(c2cc3c(cc2F)c(=O)c(C(=O)O)c2n3C(C)S2)CC1 (stereo not given),4.97%,
CO/N=C(/C(=O)N[C@@H]1C(=O)N2C(C(=O)O)=C(Cn3nnc(C)n3)CS[C@H]12)c1csc(N)n1,-0.103%,

# Reference: PubChem BioAssay (Tox21)
